The supplement of paper PMC10849652
Of roughly 8,800 targets only a part is listed; those with a hit were picked by preference. About 0.5% of all pairs of compound and target were hits.

Tests used:
Experiment in all cases: log2 fold change, soluble protein after heating vs DMSO (PISA); higher = thermal stabilisation; K562 lysate, 10 uM; active = over 0.2 and 3.5 SD of the protein, either way, in both replicates (recomputed)
lapatinib = compound: CS(=O)(=O)CCNCc1ccc(-c2ccc3ncnc(Nc4ccc(OCc5cccc(F)c5)c(Cl)c4)c3c2)o1 [lapatinib]
Summary of the method: (§1)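 A 30 min treatment with 10 μM compound was applied to crude K562 extract at 1 mg/mL protein in PBS pH 7.4 with 1 mM MgCl2. Heating for 3 min spanned 48°C-58°C, after which aliquots were pooled, adjusted to 0.5% NP-40 at 4°C and spun at 21,000xg for 90 min. TMTpro 16plex LC-MS/MS of the supernatant, with channel sums equalised, gave values recorded as log-two fold change in thermal stability against solvent controls, from duplicates.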

pictilisib = compound: CS(=O)(=O)N1CCN(Cc2cc3nc(-c4cccc5[nH]ncc45)nc(N4CCOCC4)c3s2)CC1 [pictilisib]
Summary of the method: as §1

crizotinib = compound: C[C@@H](Oc1cc(-c2cnn(C3CCNCC3)c2)cnc1N)c1c(Cl)ccc(F)c1Cl [crizotinib]
Summary of the method: as §1

[1] = compound: C[C@H](C1=CC=C(C=C1)C(=O)NC2=C3C=CNC3=NC=C2)N
Summary of the method: as §1

duvelisib = compound: C[C@H](Nc1ncnc2nc[nH]c12)c1cc2cccc(Cl)c2c(=O)n1-c1ccccc1 [duvelisib]
Summary of the method: as §1

gandotinib = compound: Cc1cc(Nc2cc(CN3CCOCC3)c3nc(C)c(Cc4ccc(Cl)cc4F)n3n2)n[nH]1 [gandotinib]
Summary of the method: as §1

tozasertib = compound: Cc1cc(Nc2cc(N3CCN(C)CC3)nc(Sc3ccc(NC(=O)C4CC4)cc3)n2)n[nH]1 [tozasertib]
Summary of the method: as §1

doramapimod = compound: Cc1ccc(-n2nc(C(C)(C)C)cc2NC(=O)Nc2ccc(OCCN3CCOCC3)c3ccccc23)cc1 [doramapimod]
Summary of the method: as §1

bafetinib = compound: Cc1ccc(NC(=O)c2ccc(CN3CC[C@H](N(C)C)C3)c(C(F)(F)F)c2)cc1Nc1nccc(-c2cncnc2)n1 [bafetinib]
Summary of the method: as §1

[2] = compound: Cc1cccc(CC(=O)N2CCc3c2ccc(-c2cn(C)c4ncnc(N)c24)c3F)n1
Summary of the method: as §1

Chain of UniProt P13533 (P13533 whole entry, looked up): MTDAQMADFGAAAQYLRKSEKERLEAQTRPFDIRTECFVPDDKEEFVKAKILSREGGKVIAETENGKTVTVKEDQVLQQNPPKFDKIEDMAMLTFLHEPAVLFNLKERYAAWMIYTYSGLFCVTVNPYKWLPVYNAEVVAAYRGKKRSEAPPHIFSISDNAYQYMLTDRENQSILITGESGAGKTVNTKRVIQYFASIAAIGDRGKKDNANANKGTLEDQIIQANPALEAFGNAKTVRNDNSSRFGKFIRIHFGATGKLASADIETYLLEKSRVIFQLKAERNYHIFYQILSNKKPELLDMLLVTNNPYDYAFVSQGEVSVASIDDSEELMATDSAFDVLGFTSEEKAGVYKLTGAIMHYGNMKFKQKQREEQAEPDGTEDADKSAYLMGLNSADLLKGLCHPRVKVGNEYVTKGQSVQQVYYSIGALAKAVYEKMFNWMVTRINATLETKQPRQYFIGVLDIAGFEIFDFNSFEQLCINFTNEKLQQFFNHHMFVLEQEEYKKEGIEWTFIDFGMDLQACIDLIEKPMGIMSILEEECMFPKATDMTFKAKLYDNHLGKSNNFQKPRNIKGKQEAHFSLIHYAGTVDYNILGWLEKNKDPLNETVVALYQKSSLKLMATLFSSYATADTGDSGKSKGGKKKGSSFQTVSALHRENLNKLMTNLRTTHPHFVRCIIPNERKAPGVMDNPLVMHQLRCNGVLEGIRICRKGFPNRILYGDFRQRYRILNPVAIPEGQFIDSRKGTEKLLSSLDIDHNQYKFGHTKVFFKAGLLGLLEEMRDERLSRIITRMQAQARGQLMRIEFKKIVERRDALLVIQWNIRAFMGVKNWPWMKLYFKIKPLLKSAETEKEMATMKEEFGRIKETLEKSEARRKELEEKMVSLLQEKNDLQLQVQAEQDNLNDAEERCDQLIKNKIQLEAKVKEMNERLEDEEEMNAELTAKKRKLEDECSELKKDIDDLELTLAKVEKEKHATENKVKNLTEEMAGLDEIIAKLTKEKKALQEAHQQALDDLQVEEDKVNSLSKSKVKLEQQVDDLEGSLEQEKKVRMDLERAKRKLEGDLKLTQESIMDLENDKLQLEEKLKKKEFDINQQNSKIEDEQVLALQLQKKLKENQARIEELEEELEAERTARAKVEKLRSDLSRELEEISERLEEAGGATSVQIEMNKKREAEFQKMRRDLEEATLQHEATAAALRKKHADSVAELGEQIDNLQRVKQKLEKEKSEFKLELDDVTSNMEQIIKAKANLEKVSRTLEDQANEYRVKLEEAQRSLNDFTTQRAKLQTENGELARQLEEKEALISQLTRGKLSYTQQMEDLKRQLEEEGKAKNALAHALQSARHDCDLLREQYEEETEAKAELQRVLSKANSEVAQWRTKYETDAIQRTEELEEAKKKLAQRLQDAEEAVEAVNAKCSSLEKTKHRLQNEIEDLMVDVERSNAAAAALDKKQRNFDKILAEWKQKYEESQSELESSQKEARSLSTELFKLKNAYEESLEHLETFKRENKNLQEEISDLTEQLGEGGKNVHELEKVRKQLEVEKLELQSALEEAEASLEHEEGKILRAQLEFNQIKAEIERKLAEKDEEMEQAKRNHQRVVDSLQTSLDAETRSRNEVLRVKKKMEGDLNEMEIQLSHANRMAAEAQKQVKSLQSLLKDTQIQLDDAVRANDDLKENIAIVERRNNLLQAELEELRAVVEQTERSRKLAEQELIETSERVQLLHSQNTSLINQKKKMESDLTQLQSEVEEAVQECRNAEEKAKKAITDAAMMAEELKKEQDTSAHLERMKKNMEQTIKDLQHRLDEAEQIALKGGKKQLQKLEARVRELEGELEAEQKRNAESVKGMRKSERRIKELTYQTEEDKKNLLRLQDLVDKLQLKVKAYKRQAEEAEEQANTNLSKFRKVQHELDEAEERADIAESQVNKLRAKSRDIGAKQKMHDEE
Chain of UniProt Q0ZGT2 (Q0ZGT2 whole entry, looked up): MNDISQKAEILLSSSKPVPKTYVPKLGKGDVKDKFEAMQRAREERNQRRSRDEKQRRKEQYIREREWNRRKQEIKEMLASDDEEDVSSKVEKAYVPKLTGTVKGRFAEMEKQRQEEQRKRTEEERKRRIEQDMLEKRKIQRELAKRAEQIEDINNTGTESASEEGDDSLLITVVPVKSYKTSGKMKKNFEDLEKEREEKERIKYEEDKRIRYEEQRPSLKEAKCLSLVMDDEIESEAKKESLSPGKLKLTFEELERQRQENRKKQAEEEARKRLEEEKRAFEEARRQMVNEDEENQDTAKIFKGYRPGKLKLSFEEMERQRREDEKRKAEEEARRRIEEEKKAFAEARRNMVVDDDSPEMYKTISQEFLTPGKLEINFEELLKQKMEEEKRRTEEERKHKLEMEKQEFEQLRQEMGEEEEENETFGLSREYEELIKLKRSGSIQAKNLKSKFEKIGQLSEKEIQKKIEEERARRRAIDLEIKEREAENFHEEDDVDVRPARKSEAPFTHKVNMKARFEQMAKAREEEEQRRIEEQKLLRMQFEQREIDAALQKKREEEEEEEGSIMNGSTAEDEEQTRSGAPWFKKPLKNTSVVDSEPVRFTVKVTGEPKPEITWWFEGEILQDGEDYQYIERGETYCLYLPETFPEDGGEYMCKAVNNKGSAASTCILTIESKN
Chain of UniProt Q15746 (Q15746 whole entry, looked up): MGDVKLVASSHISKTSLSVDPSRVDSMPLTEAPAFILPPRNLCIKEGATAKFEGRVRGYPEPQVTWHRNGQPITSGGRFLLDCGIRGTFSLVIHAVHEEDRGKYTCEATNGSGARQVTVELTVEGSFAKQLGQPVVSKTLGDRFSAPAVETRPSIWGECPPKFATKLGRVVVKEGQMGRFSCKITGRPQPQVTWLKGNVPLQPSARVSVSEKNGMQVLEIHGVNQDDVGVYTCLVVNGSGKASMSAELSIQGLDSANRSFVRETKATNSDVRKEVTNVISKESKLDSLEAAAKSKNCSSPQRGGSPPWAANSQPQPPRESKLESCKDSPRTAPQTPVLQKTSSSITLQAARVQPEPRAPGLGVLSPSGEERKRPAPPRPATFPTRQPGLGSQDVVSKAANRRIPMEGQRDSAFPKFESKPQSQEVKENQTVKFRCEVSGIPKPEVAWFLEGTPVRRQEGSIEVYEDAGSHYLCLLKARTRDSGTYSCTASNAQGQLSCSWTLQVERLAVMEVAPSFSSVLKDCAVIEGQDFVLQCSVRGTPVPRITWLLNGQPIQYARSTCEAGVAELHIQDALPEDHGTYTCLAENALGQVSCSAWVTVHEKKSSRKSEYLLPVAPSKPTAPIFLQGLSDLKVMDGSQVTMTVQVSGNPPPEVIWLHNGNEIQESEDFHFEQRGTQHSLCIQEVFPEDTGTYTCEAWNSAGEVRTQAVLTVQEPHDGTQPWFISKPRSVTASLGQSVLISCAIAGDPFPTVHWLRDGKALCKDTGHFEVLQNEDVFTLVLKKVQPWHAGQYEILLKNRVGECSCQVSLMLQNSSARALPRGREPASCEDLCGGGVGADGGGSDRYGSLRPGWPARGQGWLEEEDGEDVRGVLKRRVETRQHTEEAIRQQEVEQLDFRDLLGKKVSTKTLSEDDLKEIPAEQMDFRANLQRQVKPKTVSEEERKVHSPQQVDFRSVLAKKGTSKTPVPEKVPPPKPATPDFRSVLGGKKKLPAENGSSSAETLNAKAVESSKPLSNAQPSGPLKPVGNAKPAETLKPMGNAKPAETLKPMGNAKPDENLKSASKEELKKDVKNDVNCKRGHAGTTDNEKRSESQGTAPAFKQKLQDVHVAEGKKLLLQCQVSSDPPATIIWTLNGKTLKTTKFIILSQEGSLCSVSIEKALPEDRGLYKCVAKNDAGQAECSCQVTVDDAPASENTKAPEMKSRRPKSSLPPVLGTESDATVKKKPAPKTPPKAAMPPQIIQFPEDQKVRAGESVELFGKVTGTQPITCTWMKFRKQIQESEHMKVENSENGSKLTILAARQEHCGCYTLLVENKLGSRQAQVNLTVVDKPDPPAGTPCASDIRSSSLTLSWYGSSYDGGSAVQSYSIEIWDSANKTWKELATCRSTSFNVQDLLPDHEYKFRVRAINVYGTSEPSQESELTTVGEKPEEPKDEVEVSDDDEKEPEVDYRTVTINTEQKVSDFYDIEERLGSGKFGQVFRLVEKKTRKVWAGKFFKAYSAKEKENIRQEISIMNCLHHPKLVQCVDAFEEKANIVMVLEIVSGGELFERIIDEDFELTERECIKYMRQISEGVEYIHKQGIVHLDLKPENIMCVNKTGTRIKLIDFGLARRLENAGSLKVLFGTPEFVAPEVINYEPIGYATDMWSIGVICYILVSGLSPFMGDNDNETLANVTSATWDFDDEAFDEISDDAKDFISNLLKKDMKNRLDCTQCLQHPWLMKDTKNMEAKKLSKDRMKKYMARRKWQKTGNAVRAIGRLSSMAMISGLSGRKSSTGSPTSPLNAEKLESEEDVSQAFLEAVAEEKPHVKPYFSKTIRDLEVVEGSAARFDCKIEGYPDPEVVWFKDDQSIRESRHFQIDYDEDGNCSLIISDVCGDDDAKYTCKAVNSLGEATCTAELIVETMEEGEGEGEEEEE
Chain of UniProt Q9UK39 (Q9UK39 whole entry, looked up): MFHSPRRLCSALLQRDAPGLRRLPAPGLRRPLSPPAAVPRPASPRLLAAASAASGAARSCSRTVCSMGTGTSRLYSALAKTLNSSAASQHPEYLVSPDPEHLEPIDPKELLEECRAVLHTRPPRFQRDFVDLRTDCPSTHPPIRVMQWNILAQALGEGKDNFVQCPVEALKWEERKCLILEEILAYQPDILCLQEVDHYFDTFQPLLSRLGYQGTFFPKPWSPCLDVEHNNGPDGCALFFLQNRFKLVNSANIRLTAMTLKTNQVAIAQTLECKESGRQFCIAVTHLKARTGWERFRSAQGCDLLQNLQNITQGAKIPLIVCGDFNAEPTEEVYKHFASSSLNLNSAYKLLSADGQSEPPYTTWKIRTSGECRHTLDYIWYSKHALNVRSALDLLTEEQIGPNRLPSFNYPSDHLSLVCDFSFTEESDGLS
Chain of UniProt P03928 (P03928 whole entry, looked up): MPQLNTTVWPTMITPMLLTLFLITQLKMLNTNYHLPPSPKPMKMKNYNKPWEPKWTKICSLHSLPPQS

Target | log2 fold change (lapatinib) | log2 fold change (pictilisib) | log2 fold change (crizotinib) | log2 fold change [1] | log2 fold change (duvelisib) | log2 fold change (gandotinib) | log2 fold change (tozasertib) | log2 fold change (doramapimod) | log2 fold change (bafetinib) | log2 fold change [2]
NUMB (UniProt P49757) | 0.033 (inactive) | 0.023 (inactive) | 0.02 (inactive) | -0.057 (inactive) | 0.029 (inactive) | 0.097 (inactive) | 0.047 (inactive) | 0.125 (inactive) | -0.069 (inactive) | 0.038 (inactive)
MYLK (UniProt Q15746) | -0.006 (inactive) | 0.015 (inactive) | 0.082 (inactive) | -0.181 (inactive) |  | 0.033 (inactive) | 0.114 (inactive) | 0.611 (active) | 0.712 (active) | -0.047 (inactive)
NR2F2 (UniProt P24468) | 0.06 (inactive) | 0.072 (inactive) | -0.022 (inactive) | -0.163 (inactive) | -0.046 (inactive) | -0.153 (inactive) |  | -0.005 (inactive) | 0.037 (inactive) | -0.023 (inactive)
NOCT (UniProt Q9UK39) | -0.025 (inactive) |  | 0.024 (inactive) |  | 0.039 (inactive) |  | 0.111 (inactive) | 0.063 (inactive) |  | 
MT-ATP8 (UniProt P03928) | 0.024 (inactive) | -0.002 (inactive) | -0.121 (inactive) | 0.402 (active) |  | -0.054 (inactive) | -0.078 (inactive) | 0.011 (inactive) | -0.087 (inactive) | -0.107 (inactive)
NUDT6 (UniProt P53370) |  |  | 0.051 (inactive) |  | -0.034 (inactive) |  | 0.132 (inactive) | -0.073 (inactive) |  | 
NUMB isoform 2 (UniProt P49757) |  |  |  |  | 0.023 (inactive) |  |  |  |  | 
NRIP1 (UniProt P48552) | -0.052 (inactive) | -0.007 (inactive) | -0.155 (inactive) | -0.396 (inactive) | -0.014 (inactive) | 0.407 (inactive) |  | 0.048 (inactive) | -0.07 (inactive) | 0.26 (inactive)
PAGE2B (UniProt Q5JRK9) | 0.216 (inactive) |  | 0.051 (inactive) | 0.267 (inactive) | 0.011 (inactive) | -0.115 (inactive) | -0.017 (inactive) | 0.025 (inactive) |  | -0.097 (inactive)
NPLOC4 (UniProt I3L3I1) |  | 0.145 (inactive) | -0.53 (inactive) |  | 0.038 (inactive) |  | -0.216 (inactive) | -0.002 (inactive) | -0.214 (inactive) | 
NEXN (UniProt Q0ZGT2) | 0.066 (inactive) | -0.137 (inactive) |  | -0.239 (inactive) | -0.088 (inactive) | 0.172 (inactive) | -0.237 (inactive) |  | 0.043 (inactive) | 0.198 (inactive)
NAA30 (UniProt Q147X3) | -0.021 (inactive) | -0.028 (inactive) | -0.01 (inactive) | -0.025 (inactive) | -0.037 (inactive) | 0.012 (inactive) | 0.015 (inactive) | -0.028 (inactive) | 0.042 (inactive) | 0.06 (inactive)
NUDT5 (UniProt C9JYY9) |  |  |  |  |  |  | 0.004 (inactive) |  |  | 
MYBL2 (UniProt P10244) |  |  | -0.018 (inactive) | 0.181 (inactive) | -0.011 (inactive) | -0.286 (inactive) | 0.001 (inactive) | 0.017 (inactive) |  | -0.184 (inactive)
PARD3B (UniProt Q8TEW8) |  |  |  | -0.197 (inactive) | 0.024 (inactive) | 0.074 (inactive) |  |  |  | 0.042 (inactive)
NUB1 isoform 2 (UniProt Q9Y5A7) |  |  | 0.015 (inactive) |  |  |  |  | 0.063 (inactive) |  | 
MYO9A isoform 4 (UniProt B2RTY4) | -0.027 (inactive) | 0.022 (inactive) | -0.03 (inactive) | -0.014 (inactive) | -0.019 (inactive) | -0.044 (inactive) |  | 0.005 (inactive) | -0.103 (inactive) | 0.036 (inactive)

Target | log2 fold change (lapatinib) | log2 fold change (pictilisib) | log2 fold change (crizotinib) | log2 fold change [1] | log2 fold change (duvelisib) | log2 fold change (gandotinib) | log2 fold change (tozasertib) | log2 fold change (doramapimod) | log2 fold change (bafetinib) | log2 fold change [2]
ORC3 (UniProt Q9UBD5) | 0.213 (inactive) |  |  | 0.129 (inactive) |  | -0.311 (inactive) |  |  |  | 0.082 (inactive)
NSUN7 (UniProt Q8NE18) | -0.094 (inactive) | -0.001 (inactive) | -0.374 (inactive) | -0.039 (inactive) |  | 0.022 (inactive) | 0.152 (inactive) | 0.045 (inactive) | 0.285 (inactive) | 0.125 (inactive)
NAA16 (UniProt Q6N069) | 0.048 (inactive) | -0.108 (inactive) |  |  | 0.029 (inactive) |  | -0.016 (inactive) |  | 0.022 (inactive) | 
PAPOLG (UniProt Q9BWT3) |  |  | -0.139 (inactive) | -0.026 (inactive) | 0.02 (inactive) | -0.002 (inactive) | -0.027 (inactive) | 0.017 (inactive) |  | 0.067 (inactive)
NR3C1 isoform 3 (UniProt P04150) |  | -0.26 (inactive) | 0.012 (inactive) | 0.057 (inactive) | 0.046 (inactive) | -0.091 (inactive) | 0.012 (inactive) | -0.005 (inactive) | -0.027 (inactive) | 0.073 (inactive)
NCKAP1L (UniProt P55160) | 0 (inactive) | 0 (inactive) | -0.061 (inactive) | -0.002 (inactive) | 0.02 (inactive) | 0.025 (inactive) | 0.018 (inactive) | -0.011 (inactive) | -0.324 (inactive) | 0.017 (inactive)
NFAT5 isoform 4 (UniProt O94916) |  | -0.138 (inactive) | -0.028 (inactive) |  |  |  |  | -0.158 (inactive) | -0.053 (inactive) | 
MYH6 (UniProt P13533) | -0.111 (inactive) | -1.52 (active) | -0.097 (inactive) |  |  |  | 0.009 (inactive) | -0.245 (inactive) | -0.132 (inactive) | 
ORC1 (UniProt Q13415) |  |  |  |  |  |  | 0.023 (inactive) |  |  | 
NSA2 (UniProt O95478) | 0.014 (inactive) | -0.088 (inactive) |  | -0.036 (inactive) | -0.055 (inactive) | 0.159 (inactive) | -0.086 (inactive) |  | 0.064 (inactive) | 0.221 (inactive)
PANK4 (UniProt Q9NVE7) | -0.019 (inactive) | -0.037 (inactive) | -0.052 (inactive) | -0.049 (inactive) | -0.009 (inactive) | 0.125 (inactive) | 0.001 (inactive) | -0.001 (inactive) | -0.06 (inactive) | 0.022 (inactive)
MXRA7 (UniProt P84157) | -0.039 (inactive) |  | 0.103 (inactive) | -0.149 (inactive) | 0.056 (inactive) | -0.008 (inactive) | -0.05 (inactive) | 0.041 (inactive) |  | 0.096 (inactive)
P2RY1 (UniProt P47900) | -0.091 (inactive) | -0.444 (active) |  | -0.02 (inactive) | 0.092 (inactive) | 0.012 (inactive) | 0.1 (inactive) |  | 0.021 (inactive) | 0.007 (inactive)
OSBPL1A (UniProt Q9BXW6) | -0.035 (inactive) | -0.051 (inactive) | -0.014 (inactive) | -0.079 (inactive) | 0.072 (inactive) | 0.069 (inactive) |  | 0.019 (inactive) | -0.077 (inactive) | 0.102 (inactive)
MYCBP (UniProt Q99417) | 0.01 (inactive) | -0.052 (inactive) | 0.003 (inactive) | -0.498 (active) | 0.02 (inactive) | 0.105 (inactive) | 0.028 (inactive) | 0.008 (inactive) | -0.018 (inactive) | 0.182 (inactive)
NOA1 (UniProt Q8NC60) | -0.043 (inactive) | 0.032 (inactive) | -0.052 (inactive) | -0.282 (inactive) | 0.014 (inactive) | 0.039 (inactive) | -0.034 (inactive) | 0.021 (inactive) | -0.221 (inactive) | 0.167 (inactive)
